Rows were chosen to be rich in hits. Some 4.8% of all compounds tested hit in one or more screens of this group.
PfHsp90 yeast 2 = reduces growth (ATP signal) of yeast expressing P. falciparum Hsp90. S. cerevisiae expressing PfHsp90, BacTiter-Glo ATP, 48 h; yeast lacking PDR1 and PDR3 efflux regulators. inhibition, % at 9.4 µM. actives 0.32% (n = 310,000);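 active = every replicate shows inhibition above about 80%, whatever the replicate mean, limit read from the data; inconclusive = mean inhibition reaches the set limit but some replicate falls short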;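 also: 0% = DMSO neutral controls and 100% = 20 µM radicicol positive controls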
SKKanGAS inh = inhibitors of SKKanGAS S. pyogenes growth in kanamycin (SK-promoter or general growth effect); BacTiter-Glo, 6 h; inhibition, % at 7.5 µM; actives 1.3% (n = 300,000); AID 1662;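 active = mean replicate score, as percent of positive control median, at least 50; inconclusive = mean below 50 but one replicate at or above 50; inactive = mean and every replicate below 50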;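 also: strain carries kanamycin resistance gene driven by streptokinase promoter and grows in 40 µg/ml kanamycin; loss of luminescence reflects streptokinase promoter inhibition or plain growth inhibition; 0% = median of DMSO wells and 100% = positive control at its reference dose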
TIM10 inh = inhibits growth of TIM10 yeast strain. actives 1.4% (n = 330,000). S. cerevisiae TIM10 strain growth, BacTiter-Glo luminescence, 24 h. inhibition, % at 10 µM;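 active = inhibition of 40% or more at the single tested concentration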;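 also: wild-type TIM10 isogenic control strain grown at permissive 25 °C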
tim10-1 inh = inhibits growth of tim10-1 mutant yeast | S. cerevisiae tim10-1 ts strain growth, BacTiter-Glo, 24 h | inhibition, % at 20 µM | actives 2.2% (n = 330,000);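 active = inhibition of at least 40%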;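 also: mutant grown at 25 °C; 0% = DMSO wells with yeast and 100% = wells holding no yeast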
NALP1 inh = NALP1 inhibition. AID 2071. actives 0.61% (n = 280,000). inhibition, % at 10 µM. S. cerevisiae NALP1/ASC/caspase-1 growth, X-gal OD620, 72 h; in the data active = inhibition mostly above about 24%, no sharp cut-off; inactive = mostly below about 32%
tim23-1 inh = growth inhibitors of tim23-1 mutant yeast; S. cerevisiae tim23-1 growth, BacTiter-Glo luminescence, 24 h; inhibition, % at 20 µM; actives 1.3% (n = 330,000);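 active = growth inhibition of the mutant yeast at or above 50%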;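 also: temperature-sensitive mutant grown at 25 °C; plate controls were DMSO-treated mutant yeast for no effect and medium wells lacking yeast for full effect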
* = called active by the depositor; ? = inconclusive; · = no result shown; + = active, no number; ! = not confirmed by another sample.

SMILES | PfHsp90 yeast 2 | SKKanGAS inh | TIM10 inh | tim10-1 inh | NALP1 inh | tim23-1 inh
Cn1cccc1C(=O)Nc1nc(-c2ccccn2)cs1 | -28.3 | 81.4* | 4.5 | 0.8 | 23.5 | 23.0
Cc1nc(N2CCC(C)CC2)c2c(C)c(C(=O)Nc3ccc(C(F)(F)F)cc3)sc2n1 | 3.0 | 75.3* | -2.7 | 30.4 | -3.8 | 26.9
CCO[C@H]1OC(C(=O)NCc2nc3ccccc3[nH]2)=C[C@@H](C2CC2)[C@@H]1CCCO | 7.6 | -1.3 | 0.2 | -7.8 | -3.8 | -8.2
Cc1ccc(NC(=S)Nc2cc(C(=O)O)ccc2N2CC3CC(C2)c2cccc(=O)n2C3)cc1C (stereo not drawn) | 3.9 | -2.0 | 8.3 | 7.1 | 36.7* | 27.2
COCCn1cnnc1SCC(=O)Nc1cccc(S(=O)(=O)N2CCCCCC2)c1 | -35.0 | 4.4 | -1.1 | 1.3 | 18.7 | 0.4
CCOc1cc(N2CCOCC2)c(OCC)cc1NC(=O)c1ccccc1C | 15.8 | -15.8 | -4.4 | 9.3 | -5.4 | 12.4
COc1cccc(-n2nc(-c3ccnn3-c3cccc(Cl)c3)c(=O)n(C)c2=O)c1 | -33.2 | 4.9 | 9.3 | 20.2 | · | 10.3
CS(=O)(=O)c1ccc(Sc2nc3ccccc3[nH]2)c([N+](=O)[O-])c1 | 17.4 | -2.6 | 1.3 | 10.0 | 4.9 | 10.5
O=C(NC(=S)Nc1ccccc1N1CCCCC1)c1ccc(F)cc1Cl | -12.5 | 49.6* | 33.3 | 33.8 | -2.0 | 41.4
COc1ccccc1C(=O)NNC(=O)C(=O)Nc1cccc(Cl)c1C | -8.4 | 53.0* | -38.0 | -34.3 | -19.0 | -37.4
CC1CCN(Cc2c(C(=O)N/N=C/c3cc(Br)ccc3O)nnn2-c2nonc2N)CC1 | -8.2 | 80.3* | 14.3 | 17.4 | 11.3 | 25.0
CN=C1S/C(=C\c2ccc(N3CCOCC3)c(F)c2)C(=O)N1C | · | 60.6* | -0.7 | 18.2 | -22.2 | 19.3
COc1ccc(S(=O)(=O)N2CCC(C(=O)N[C@H](C(=O)NC3CCCC3)C(C)C)CC2)cc1 | -21.2 | -2.5 | -6.8 | 1.1 | 14.2 | -13.6
COc1ccc(NC(=O)CS(=O)(=O)Cc2nc(-c3ccc(C)cc3)oc2C)cc1 | -10.5 | -1.6 | -0.4 | 1.4 | 44.7* | -9.9
CC[C@@]1(c2ccccc2)C(=O)N(C(=O)OC)N1C(=O)OC | 8.0 | 1.9 | -13.7 | 0.3 | -9.2 | -8.4
CCCCCCn1c(SCCN2CCOCC2)nc2c1c(=O)[nH]c(=O)n2C | 3.7 | 0.6 | 5.0 | 13.6 | -2.4 | 10.7
CCOC(=O)C1=C(Cn2cnc3ccccc32)NC(=O)NC1c1ccc(OC)cc1 (stereo not drawn) | 22.0 | 1.1 | 7.4 | 9.8 | -8.5 | 10.1
C/C(CC(=O)Nc1ccc(Cl)c(C(F)(F)F)c1)=N\NC(=O)c1cc2ccccc2cc1O | -4.9 | 94.9* | 20.0 | 37.6 | -6.9 | 38.9
COc1cccc(/C=N/Nc2cc(-n3nc(C)cc3-c3ccccc3)ncn2)c1O | -8.3 | 117.2* | 24.4 | 30.8 | -24.5 | 34.7
Cc1cc(C(=O)NNC(=O)c2ccc(Cl)cc2)c2ccccc2n1 | 7.3 | · | 11.6 | 9.9 | · | 10.6
CC(C)(C)c1ccc(C(=O)N/N=C/c2ccccn2)cc1 | -9.1 | 63.4* | 15.3 | -42.2 | -22.3 | 24.0
COc1cc2cnc(-c3ccccc3)c(C(=O)c3ccc(F)cc3)c2cc1OC | 84.6* | · | 0.4 | 8.4 | · | 47.1
C/C(=N/NC(=O)c1ccc2c(c1)OCCO2)c1ccc([N+](=O)[O-])cc1 | -7.0 | 36.4 | -20.6 | -16.4 | -12.9 | -22.8
O=C(N/N=C/c1c[nH]c2ccccc12)c1ccn(Cc2ccc(Cl)cc2Cl)n1 | -29.7 | 54.7* | 12.3 | 14.3 | 12.5 | 13.8
CCC(CC)C(=O)NCCc1cc2c(C)ccc(C)c2[nH]c1=O | 8.7 | 4.2 | -10.2 | 14.1 | 9.8 | 6.2
SMILES | PfHsp90 yeast 2 | SKKanGAS inh | TIM10 inh | tim10-1 inh | NALP1 inh | tim23-1 inh
C/C(=N\NC(=O)CSc1nc(C)cc(C)n1)c1ccc2c(c1)OCCO2 | -1.5 | 0.7 | 8.1 | 12.6 | 8.7 | 9.7
O=C(CCC(=O)c1ccc(F)cc1)NCc1ccccc1C(F)(F)F | 12.2 | 0.0 | -2.8 | 22.2 | -9.1 | 14.2
Cc1cccc(C)c1NC(=O)COC(=O)c1ccc([N+](=O)[O-])o1 | 87.5* | 19.4 | -105.8 | -97.1 | 9.2 | -48.8
CO[C@H]1C[C@@H]2CC[C@@H](C)[C@@](O)(O2)C(=O)C(=O)N2CCCC[C@H]2C(=O)O[C@H]([C@H](C)C[C@@H]2CC[C@@H](O)[C@H](OC)C2)CC(=O)[C@H](C)C=C(C)[C@@H](O)[C@@H](OC)C(=O)[C@H](C)C[C@H](C)C=CC=CC=C1C | · | · | · | · | 65.5* | ·
CN(C)CCC#CC(O)(c1ccccc1)c1ccccc1 | 19.8 | -10.0 | -33.2 | -20.0 | 18.1 | 18.4
CC1CCc2c(nc3sc4c(c3c2N)CCCC4)C1 (stereo not drawn) | -23.8 | -2.1 | 30.9 | 22.2 | 41.6* | 36.8

Screens as filed in PubChem BioAssay.
